Active and inactive are the calls of the source. Unless noted, calls come from the whole dose curve; as a rule, active = well fitted curve in the direction sought with a large enough effect (not every such curve was filed as active); inconclusive = small, poorly fitted or top-dose-only effect, or effect the other way, or another doubt; inactive = no such curve, though single readings can be large or run the other way.

Consider 36 compounds from PubChem BioAssay (NCATS).

Sequence of Pyruvate kinase (Leishmania mexicana) (Q27686 2-499 E452W): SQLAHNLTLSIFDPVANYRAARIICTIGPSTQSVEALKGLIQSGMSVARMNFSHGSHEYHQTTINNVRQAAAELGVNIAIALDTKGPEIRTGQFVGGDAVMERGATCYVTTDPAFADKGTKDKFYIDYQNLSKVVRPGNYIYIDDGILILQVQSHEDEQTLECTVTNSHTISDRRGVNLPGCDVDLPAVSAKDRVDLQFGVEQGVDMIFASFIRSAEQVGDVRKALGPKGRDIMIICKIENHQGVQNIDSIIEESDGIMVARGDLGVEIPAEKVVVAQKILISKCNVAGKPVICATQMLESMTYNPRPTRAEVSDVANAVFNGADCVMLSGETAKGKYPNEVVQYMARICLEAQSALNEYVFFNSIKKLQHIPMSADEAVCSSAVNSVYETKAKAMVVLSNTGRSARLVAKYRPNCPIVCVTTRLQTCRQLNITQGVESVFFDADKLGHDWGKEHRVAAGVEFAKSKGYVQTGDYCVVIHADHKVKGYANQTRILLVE
Sequence of Pyruvate kinase PKM (Homo sapiens) (P14618 whole entry, looked up): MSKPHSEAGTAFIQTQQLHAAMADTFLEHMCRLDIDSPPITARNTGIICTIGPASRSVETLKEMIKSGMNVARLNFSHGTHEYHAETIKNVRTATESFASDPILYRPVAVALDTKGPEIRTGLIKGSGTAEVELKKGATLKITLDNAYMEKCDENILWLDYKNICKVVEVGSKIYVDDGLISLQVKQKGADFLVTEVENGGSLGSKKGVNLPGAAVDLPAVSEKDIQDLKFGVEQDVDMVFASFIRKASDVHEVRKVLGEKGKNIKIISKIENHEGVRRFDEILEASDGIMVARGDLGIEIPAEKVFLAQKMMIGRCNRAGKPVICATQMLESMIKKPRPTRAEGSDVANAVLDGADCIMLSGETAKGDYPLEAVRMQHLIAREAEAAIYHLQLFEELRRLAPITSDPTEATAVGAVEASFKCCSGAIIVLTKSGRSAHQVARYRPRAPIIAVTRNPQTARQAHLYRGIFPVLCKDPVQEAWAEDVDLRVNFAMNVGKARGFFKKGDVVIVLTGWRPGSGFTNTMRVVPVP

The target of the first test is Pyruvate kinase PKM (Homo sapiens) (UniProt P14618). The test is described as follows: qHTS Assay for Activators of Human Muscle Pyruvate Kinase (AID 954).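 Note: 0% = uninhibited enzyme and -100% = no enzyme or full thiadiazolimine inhibition.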 The note with it: purified human muscle pyruvate kinase, luciferase-coupled luminescence, 1 h; series mostly up to 57.5 µM; activity change, negative = inhibition: at the top concentration. A digest of the protocol:
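Reaction: 0.1 nM purified PKM2 with 0.5 mM phosphoenolpyruvate and 0.1 mM ADP, room temperature, 1 h. Readout: luciferase-based ATP luminescence after stop reagent. Activators judged against a 0.3 nM enzyme column.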
`O=C1c2c(O)ccc(O)c2C(=O)c2c(NCCNCCO)ccc(NCCNCCO)c21`: the “activity change, negative = inhibition” value was -34.3% (inactive).
Take `Cn1ccc2cc3c(cc21)CCN3C(=O)Nc1cccnc1`: the “activity change, negative = inhibition” value was -104% (inactive).
Still for that read-out and setting: the value for `O=C(c1ccc(F)cc1)C1CCN(CCn2c(=O)[nH]c3ccccc3c2=O)CC1` was 0.186% (inactive).
On the same count and under the same terms, the value for `CN1CCN(C2=Nc3cc(Cl)ccc3Nc3ccccc32)CC1` was -5.88% (inactive); that for `CNCCCC12CCC(c3ccccc31)c1ccccc12` was -6.73% (inactive); that for `CCCCc1oc2ccccc2c1C(=O)c1cc(I)c(OCCN(CC)CC)c(I)c1` was -16.2% (inactive).
Same read-out and setting: to `O=C(CCCN1CCC(O)(c2ccc(Cl)cc2)CC1)c1ccc(F)cc1` belongs -6.75% (inactive); to `NC(=O)NO`, -10.7% (inactive).
As to `CCOC(=O)C(C)(C)Oc1ccc(Cl)cc1`, the “activity change, negative = inhibition” value is -3.38% (inactive).
As for `COc1nc(C)nc(Cl)c1NC1=NCCN1`, the “activity change, negative = inhibition” value was -4.93% (inactive).
Regarding `Cc1cnc(C(=O)NCCc2ccc(S(=O)(=O)NC(=O)NC3CCCCC3)cc2)cn1`, the “activity change, negative = inhibition” value is -15.6% (inactive).
For `COc1cc2c(c(OC)c1OC)-c1ccc(OC)c(=O)cc1[C@@H](NC(C)=O)CC2`, the “activity change, negative = inhibition” value is 0.505% (inactive).
Same read-out and setting: the value for `CN(Cc1cnc2nc(N)nc(N)c2n1)c1ccc(C(=O)N[C@@H](CCC(=O)O)C(=O)O)cc1` was 10.4% (inactive); that for `O=C(C1CCCCC1)N1CC(=O)N2CCc3ccccc3C2C1` (centres undefined) was 10.4% (inactive).
Same read-out and setting: the value for `O=c1c(O)c(-c2ccc(O)c(O)c2)oc2cc(O)cc(O)c12` was -14.9% (inactive).
With `O=C(Nc1ccc([N+](=O)[O-])cc1Cl)c1cc(Cl)ccc1O`, the “activity change, negative = inhibition” value is -81.5% (inactive).
Still for that read-out and setting: the value for `CN(C)CCCN1c2ccccc2CCc2ccc(Cl)cc21` was -17.1% (inactive); that for `CC[N+](CC)(CC)CCOc1cccc(OCC[N+](CC)(CC)CC)c1OCC[N+](CC)(CC)CC` was -28.9% (inactive); that for `Cc1cc(C(C)(C)C)cc(C)c1CC1=NCCN1` was -13.1% (inactive).
Same read-out and setting: to `O=C1N(c2ccccc2)c2ccccc2C1(Cc1ccncc1)Cc1ccncc1` belongs -9.63% (inactive).
Consider `Cc1cc(C(C)(C)C)c(O)c(C)c1CC1=NCCN1`, for which the “activity change, negative = inhibition” value was 3.37% (inactive).
The same measure, in the same setting: the value for `Cc1ccc(C(=O)Nc2ccc(S(=O)(=O)O)c3cc(S(=O)(=O)O)cc(S(=O)(=O)O)c23)cc1NC(=O)c1cccc(NC(=O)Nc2cccc(C(=O)Nc3cc(C(=O)Nc4ccc(S(=O)(=O)O)c5cc(S(=O)(=O)O)cc(S(=O)(=O)O)c45)ccc3C)c2)c1` was -52.2% (inactive); that for `Clc1ccc2c(c1)C(N1CCNCC1)=Nc1ccccc1O2` was -13.2% (inactive); that for `NC(=O)OCC(COC(N)=O)c1ccccc1` was -32.4% (inactive).
On to `COc1ccc(C2CNC(=O)C2)cc1OC1CCCC1` (centres undefined), for which the “activity change, negative = inhibition” value is -2.85% (inactive).
On the same count and under the same terms, the value for `Nc1nc2c(ncn2COC(CO)CO)c(=O)[nH]1` was -27.8% (inactive); that for `CN(C)c1nc(N(C)C)nc(N(C)C)n1` was -10.6% (inactive).
Consider `Cc1ccccc1N1C(=O)c2cc(S(N)(=O)=O)c(Cl)cc2NC1C` (centres undefined), for which the “activity change, negative = inhibition” value was -14.6% (inactive).
Same read-out and setting: the value for `CN(C)C(=O)C(CCN1CCC(O)(c2ccc(Cl)cc2)CC1)(c1ccccc1)c1ccccc1` was -16.4% (inactive).
As for `OCCN1CCN(CCCN2c3ccccc3Sc3ccc(C(F)(F)F)cc32)CC1`, the “activity change, negative = inhibition” value was 0.662% (inactive).
For `Fc1ccc([C@@H]2CCNC[C@H]2COc2ccc3c(c2)OCO3)cc1`, the “activity change, negative = inhibition” value was -20.6% (inactive).
Still for that read-out and setting: to `NCCCCCC(=O)O` belongs -9.44% (inactive); to `OCCN(CCO)c1nc(N2CCCCC2)c2nc(N(CCO)CCO)nc(N3CCCCC3)c2n1`, -7.59% (inactive).
Turning to `CCOC(=O)Nc1ccc(NCc2ccc(F)cc2)nc1N`, the “activity change, negative = inhibition” value is 3.9% (inactive).
On the same count and under the same terms, to `Clc1ccccc1C(c1ccccc1)(c1ccccc1)n1ccnc1` belongs -7.06% (inactive); to `CN(C)CCC=C1c2ccccc2C=Cc2ccccc21`, -19.3% (inactive).

A further test addresses Pyruvate kinase (Leishmania mexicana) (UniProt Q27686). The test can be described thus: qHTS Validation Assay for Activators of Leishmania Mexicana Pyruvate Kinase (AID 959; active = well fitted activation curve with a large enough effect). The following applies: purified L. mexicana pyruvate kinase, enzyme activity; series mostly up to 57.5 µM; activity change, positive = activation: at the top concentration. In a few lines:
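Read-out: luminescence from PKLight stop/detection reagent, data normalized to DMSO. Reaction: 0.2 nM E451W LmPYK, 0.5 mM PEP, 0.1 mM ADP, pH 7.2, 1 h room temperature.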
In general terms: In qHTS, concentration-response curves come from the screen itself.
As for `O=C1c2c(O)ccc(O)c2C(=O)c2c(NCCNCCO)ccc(NCCNCCO)c21`, the “activity change, positive = activation” value was -36% (inactive).
Same read-out and setting: the value for `Cn1ccc2cc3c(cc21)CCN3C(=O)Nc1cccnc1` was -90.9% (inactive).
Same read-out and setting: to `O=C(Nc1ccc([N+](=O)[O-])cc1Cl)c1cc(Cl)ccc1O` belongs -71.8% (inactive).
